Reference: the supplement of paper PMC3545927
This is one part of the list. The true hit rate is not given.

Target: furin, P09958
Assay: furin cleavage Z-score vs untreated control; higher = more cleavage, active = 3.5 or more, inactive = 1 or less, 8 variable residues between constant flanks
How it was run: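 The cleavage Z-score was derived for purified furin acting on 8-mer peptides held on magnetic beads and fused to a cDNA oligonucleotide. Digests lasted 7.5, 15 or 30 min at 1:10 enzyme:substrate in 50 mM HEPES pH 7.5 with CaCl2 and NaCl. Sequencing counts of released DNA, log-transformed against furin-free reactions, were lowess-adjusted and scaled by median absolute deviation.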

Sequence of furin, P09958 (P09958 whole entry): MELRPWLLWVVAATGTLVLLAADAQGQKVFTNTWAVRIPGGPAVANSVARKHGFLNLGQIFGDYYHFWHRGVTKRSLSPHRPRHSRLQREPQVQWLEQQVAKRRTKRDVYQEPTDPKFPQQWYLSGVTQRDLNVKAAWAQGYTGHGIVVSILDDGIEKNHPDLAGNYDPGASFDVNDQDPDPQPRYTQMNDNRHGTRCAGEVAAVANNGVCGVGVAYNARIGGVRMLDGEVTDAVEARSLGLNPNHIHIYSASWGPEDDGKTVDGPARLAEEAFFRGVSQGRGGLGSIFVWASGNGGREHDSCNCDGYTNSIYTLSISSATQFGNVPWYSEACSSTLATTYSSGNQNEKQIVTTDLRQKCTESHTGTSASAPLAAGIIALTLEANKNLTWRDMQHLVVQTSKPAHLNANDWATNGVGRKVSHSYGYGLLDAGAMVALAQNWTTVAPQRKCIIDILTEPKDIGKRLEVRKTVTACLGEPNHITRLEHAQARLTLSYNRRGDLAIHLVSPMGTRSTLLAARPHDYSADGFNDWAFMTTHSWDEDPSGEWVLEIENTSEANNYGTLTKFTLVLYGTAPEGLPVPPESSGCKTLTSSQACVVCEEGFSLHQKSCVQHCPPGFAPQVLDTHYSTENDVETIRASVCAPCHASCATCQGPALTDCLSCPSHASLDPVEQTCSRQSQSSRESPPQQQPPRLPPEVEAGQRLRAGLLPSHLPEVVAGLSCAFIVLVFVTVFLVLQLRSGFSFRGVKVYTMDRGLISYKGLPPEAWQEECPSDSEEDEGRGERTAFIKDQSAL

B1: HC2385 (peptide)
chain: CAEVPCHRLSAGNASASA
- furin cleavage Z-score (7.5 min): 0.65 (inactive)
- furin cleavage Z-score (15 min): 0.937 (inactive)
- furin cleavage Z-score (30 min): 2.67

B2: HC755 (peptide)
chain: CAVAKAVDFIAGNASASA
- furin cleavage Z-score (7.5 min): -0.603 (inactive)
- furin cleavage Z-score (15 min): -0.471 (inactive)
- furin cleavage Z-score (30 min): -1.43 (inactive)

B3: FS-1682 (peptide)
chain: CARALRNVWQAGNASASA
- furin cleavage Z-score (7.5 min): -1.32 (inactive)
- furin cleavage Z-score (15 min): 1.58
- furin cleavage Z-score (30 min): 0.167 (inactive)

B4: FS-1883 (peptide)
chain: CALRKRLTPLAGNASASA
- furin cleavage Z-score (7.5 min): -1.32 (inactive)
- furin cleavage Z-score (15 min): -0.87 (inactive)
- furin cleavage Z-score (30 min): 0.456 (inactive)

B5: FS-2171 (peptide)
chain: CARQPRLVGAAGNASASA
- furin cleavage Z-score (7.5 min): -0.691 (inactive)
- furin cleavage Z-score (15 min): -0.656 (inactive)
- furin cleavage Z-score (30 min): -0.39 (inactive)

B6: FS-1752 (peptide)
chain: CARMKRKVGAAGNASASA
- furin cleavage Z-score (7.5 min): 2.2
- furin cleavage Z-score (15 min): 4.54 (active)
- furin cleavage Z-score (30 min): 4.95 (active)

B7: FS-1686 (peptide)
chain: CARASRDVAQAGNASASA
- furin cleavage Z-score (7.5 min): 3.28
- furin cleavage Z-score (15 min): 3.03
- furin cleavage Z-score (30 min): 3.8 (active)

B8: FS-2892 (peptide)
chain: CARASRDSSEAGNASASA
- furin cleavage Z-score (7.5 min): -0.582 (inactive)
- furin cleavage Z-score (15 min): 0.0813 (inactive)
- furin cleavage Z-score (30 min): -0.0253 (inactive)

B9: FS-686 (peptide)
chain: CALRKRLLRDAGNASASA
- furin cleavage Z-score (7.5 min): 9.49 (active)
- furin cleavage Z-score (15 min): 11.5 (active)
- furin cleavage Z-score (30 min): 8.89 (active)

B10: FS-2376 (peptide)
chain: CARRVRSAEEAGNASASA
- furin cleavage Z-score (7.5 min): 7.77 (active)
- furin cleavage Z-score (15 min): 9.29 (active)
- furin cleavage Z-score (30 min): 6.7 (active)

B11: FS-2301 (peptide)
chain: CARRVRSVILAGNASASA
- furin cleavage Z-score (7.5 min): -0.109 (inactive)
- furin cleavage Z-score (15 min): -0.0349 (inactive)
- furin cleavage Z-score (30 min): 1.3

B12: FS-3071 (peptide)
chain: CARRVRSRTHAGNASASA
- furin cleavage Z-score (7.5 min): 0.143 (inactive)
- furin cleavage Z-score (15 min): 0.522 (inactive)
- furin cleavage Z-score (30 min): 1.9

B13: HC1954 (peptide)
chain: CAKCTTPCSGAGNASASA
- furin cleavage Z-score (7.5 min): -0.367 (inactive)
- furin cleavage Z-score (15 min): 0.0622 (inactive)
- furin cleavage Z-score (30 min): 0.776 (inactive)

B14: HC2254 (peptide)
chain: CAEVVTSTWKAGNASASA
- furin cleavage Z-score (7.5 min): -0.33 (inactive)
- furin cleavage Z-score (15 min): -0.194 (inactive)
- furin cleavage Z-score (30 min): 1.09

B15: HC1996 (peptide)
chain: CAGVCCSMSYAGNASASA
- furin cleavage Z-score (7.5 min): -0.333 (inactive)
- furin cleavage Z-score (15 min): -0.0583 (inactive)
- furin cleavage Z-score (30 min): 0.735 (inactive)

B16: FS-1884 (peptide)
chain: CALRKRSVDQAGNASASA
- furin cleavage Z-score (7.5 min): 6.21 (active)
- furin cleavage Z-score (15 min): 7.15 (active)
- furin cleavage Z-score (30 min): 6.93 (active)

B17: FS-2178 (peptide)
chain: CARRMRRAGQAGNASASA
- furin cleavage Z-score (7.5 min): 3.82 (active)
- furin cleavage Z-score (15 min): 5.28 (active)
- furin cleavage Z-score (30 min): 6.43 (active)

B18: FS-3051 (peptide)
chain: CARRKRAKVEAGNASASA
- furin cleavage Z-score (7.5 min): 2.74
- furin cleavage Z-score (15 min): 5.28 (active)
- furin cleavage Z-score (30 min): 7.03 (active)

B19: HC710 (peptide)
chain: CAQMYTNVDQAGNASASA
- furin cleavage Z-score (7.5 min): 0.349 (inactive)
- furin cleavage Z-score (15 min): -0.937 (inactive)
- furin cleavage Z-score (30 min): 0.488 (inactive)

B20: FS-2294 (peptide)
chain: CARRKRAVNPAGNASASA
- furin cleavage Z-score (7.5 min): 5.19 (active)
- furin cleavage Z-score (15 min): 3.83 (active)
- furin cleavage Z-score (30 min): 4.64 (active)

B21: HC483 (peptide)
chain: CANWTRGERCAGNASASA
- furin cleavage Z-score (7.5 min): 0.47 (inactive)
- furin cleavage Z-score (15 min): 1.14
- furin cleavage Z-score (30 min): 0.279 (inactive)

B22: HC2147 (peptide)
chain: CAFVVTSTWVAGNASASA
- furin cleavage Z-score (7.5 min): 0.62 (inactive)
- furin cleavage Z-score (15 min): 0.171 (inactive)
- furin cleavage Z-score (30 min): -0.5 (inactive)

B23: TV2 (peptide)
chain: CAGENLYFQGAGNASASA
- furin cleavage Z-score (7.5 min): -1.7 (inactive)
- furin cleavage Z-score (15 min): -0.261 (inactive)
- furin cleavage Z-score (30 min): -0.768 (inactive)

B24: HC109 (peptide)
chain: CAVVCCHMSYAGNASASA
- furin cleavage Z-score (7.5 min): 1.01
- furin cleavage Z-score (15 min): -0.749 (inactive)
- furin cleavage Z-score (30 min): 0.554 (inactive)

B25: HC793 (peptide)
chain: CAGAYMSKAHAGNASASA
- furin cleavage Z-score (7.5 min): -0.996 (inactive)
- furin cleavage Z-score (15 min): -1.61 (inactive)
- furin cleavage Z-score (30 min): -0.903 (inactive)

B26: HC2535 (peptide)
chain: CASTPCSHHLAGNASASA
- furin cleavage Z-score (7.5 min): 0.275 (inactive)
- furin cleavage Z-score (15 min): 0.419 (inactive)
- furin cleavage Z-score (30 min): -0.167 (inactive)

B27: FS-2719 (peptide)
chain: CARMKRFRVDAGNASASA
- furin cleavage Z-score (7.5 min): -0.757 (inactive)
- furin cleavage Z-score (15 min): 0.996 (inactive)
- furin cleavage Z-score (30 min): 1.75

B28: FS-1836 (peptide)
chain: CARRKRYRNFAGNASASA
- furin cleavage Z-score (7.5 min): 1.23
- furin cleavage Z-score (15 min): 0.582 (inactive)
- furin cleavage Z-score (30 min): 2.95

B29: FS-1919 (peptide)
chain: CARRKRSVAQAGNASASA
- furin cleavage Z-score (7.5 min): 4.44 (active)
- furin cleavage Z-score (15 min): 4.31 (active)
- furin cleavage Z-score (30 min): 4.11 (active)

B30: FS-2001 (peptide)
chain: CAREDRFFCPAGNASASA
- furin cleavage Z-score (7.5 min): -0.0818 (inactive)
- furin cleavage Z-score (15 min): 0.295 (inactive)
- furin cleavage Z-score (30 min): -0.529 (inactive)

B31: FS-2776 (peptide)
chain: CARRKKARGPAGNASASA
- furin cleavage Z-score (7.5 min): 0.453 (inactive)
- furin cleavage Z-score (15 min): -0.0472 (inactive)
- furin cleavage Z-score (30 min): -0.48 (inactive)

B32: FS-2721 (peptide)
chain: CARMKRSRCPAGNASASA
- furin cleavage Z-score (7.5 min): 5.18 (active)
- furin cleavage Z-score (15 min): 7.21 (active)
- furin cleavage Z-score (30 min): 5.91 (active)

B33: FS-3231 (peptide)
chain: CARRKRKEKQAGNASASA
- furin cleavage Z-score (7.5 min): -1.72 (inactive)
- furin cleavage Z-score (15 min): -1.54 (inactive)
- furin cleavage Z-score (30 min): 0.219 (inactive)

B34: FS-1835 (peptide)
chain: CARRKRSRKPAGNASASA
- furin cleavage Z-score (7.5 min): 6.72 (active)
- furin cleavage Z-score (15 min): 6.37 (active)
- furin cleavage Z-score (30 min): 6.82 (active)

B35: HC721 (peptide)
chain: CATPCTCGSSAGNASASA
- furin cleavage Z-score (7.5 min): -1.49 (inactive)
- furin cleavage Z-score (15 min): -2.13 (inactive)
- furin cleavage Z-score (30 min): -1.32 (inactive)

B36: HC1015 (peptide)
chain: CAEECSQHLPAGNASASA
- furin cleavage Z-score (7.5 min): 0.447 (inactive)
- furin cleavage Z-score (15 min): 0.0813 (inactive)
- furin cleavage Z-score (30 min): -0.935 (inactive)

B37: HC930 (peptide)
chain: CALRAYMNTPAGNASASA
- furin cleavage Z-score (7.5 min): 0.0194 (inactive)
- furin cleavage Z-score (15 min): -1.18 (inactive)
- furin cleavage Z-score (30 min): 0.0807 (inactive)

B38: FS-1498 (peptide)
chain: CATTTRKNRSAGNASASA
- furin cleavage Z-score (7.5 min): 8.64 (active)
- furin cleavage Z-score (15 min): 11 (active)
- furin cleavage Z-score (30 min): 7.73 (active)

B39: FS-942 (peptide)
chain: CALRARKNRSAGNASASA
- furin cleavage Z-score (7.5 min): 8.1 (active)
- furin cleavage Z-score (15 min): 8.12 (active)
- furin cleavage Z-score (30 min): 6.93 (active)

B40: FS-1053 (peptide)
chain: CAPRARSRRSAGNASASA
- furin cleavage Z-score (7.5 min): 9.77 (active)
- furin cleavage Z-score (15 min): 10.8 (active)
- furin cleavage Z-score (30 min): 8.95 (active)

B41: FS-229 (peptide)
chain: CAEEIRVNRSAGNASASA
- furin cleavage Z-score (7.5 min): 2.33
- furin cleavage Z-score (15 min): 0.724 (inactive)
- furin cleavage Z-score (30 min): 1.69

B42: FS-74 (peptide)
chain: CAPRAAERRSAGNASASA
- furin cleavage Z-score (7.5 min): -1.2 (inactive)
- furin cleavage Z-score (15 min): -1.99 (inactive)
- furin cleavage Z-score (30 min): -1.56 (inactive)

B43: HC1878 (peptide)
chain: CATTTCSGSWAGNASASA
- furin cleavage Z-score (7.5 min): -0.962 (inactive)
- furin cleavage Z-score (15 min): 0.367 (inactive)
- furin cleavage Z-score (30 min): -0.313 (inactive)

B44: FS-949 (peptide)
chain: CAPRARKNRSAGNASASA
- furin cleavage Z-score (7.5 min): 12.3 (active)
- furin cleavage Z-score (15 min): 12.6 (active)
- furin cleavage Z-score (30 min): 8.81 (active)
